For 57 compounds, binding response (% of control) results are on record in PubChem BioAssay AID1894 (NMMLSC, 2009).

Each structure is given as a SMILES string. The campaign covered roughly 5,900 compounds. About 100 (1.7%) were called active. Many of the other results were omitted from the sample, so actives are more common in it than they were. A number with no mark means an inactive call.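 Rule for the calls: active = binding response below 72% of control, or above a set upper limit, though filed actives all read lower; inactive = the rest.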

Sequence of Mitogen-activated protein kinase kinase kinase 3 (Homo sapiens) (Q99759 whole entry, looked up): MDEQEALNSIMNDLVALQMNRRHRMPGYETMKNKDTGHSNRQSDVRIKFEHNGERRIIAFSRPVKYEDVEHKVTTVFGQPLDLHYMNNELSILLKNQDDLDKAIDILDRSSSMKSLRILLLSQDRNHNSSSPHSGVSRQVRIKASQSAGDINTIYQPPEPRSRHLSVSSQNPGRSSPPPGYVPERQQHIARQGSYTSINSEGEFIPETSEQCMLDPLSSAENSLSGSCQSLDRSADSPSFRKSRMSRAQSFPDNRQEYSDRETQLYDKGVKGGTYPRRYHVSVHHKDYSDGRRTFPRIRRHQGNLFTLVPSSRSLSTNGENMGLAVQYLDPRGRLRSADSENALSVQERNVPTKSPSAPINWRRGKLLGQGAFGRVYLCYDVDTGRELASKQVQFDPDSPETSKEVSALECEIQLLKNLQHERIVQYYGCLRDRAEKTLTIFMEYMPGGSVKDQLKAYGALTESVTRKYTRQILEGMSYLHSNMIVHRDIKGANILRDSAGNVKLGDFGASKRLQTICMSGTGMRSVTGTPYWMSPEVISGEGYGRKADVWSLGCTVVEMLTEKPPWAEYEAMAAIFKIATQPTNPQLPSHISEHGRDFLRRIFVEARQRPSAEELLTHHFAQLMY

This test concerns the target Mitogen-activated protein kinase kinase kinase 3 (Homo sapiens) (UniProt Q99759). The test is described as follows: blockers of MEK5-MEKK3 PB1 association – biochemical, bead multiplex flow cytometry, single concentration, wildtype, confirmation (AID 1894).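 Note: 100% = DMSO only wells and 0% = binding blocked by excess unlabeled MEK5.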 The settings on record: Alexa488-MEK5 binding to MEKK3, at 10 µM, hits give low values.
As for `Cc1ccc(C(=O)N/C(=C/c2ccco2)C(=O)NCCc2c[nH]c3ccccc23)cc1C`, the binding response (% of control) was 105%.
Next, `Cc1cc(C)nc(-n2ncc3c2CC(c2ccc(C(C)C)cc2)CC3=O)n1` (configuration not stated): 99%.
Consider `COc1cc(/C=C2\SC(=S)N(Nc3ncc(C(F)(F)F)cc3Cl)C2=O)cc(OC)c1OC`, for which the binding response (% of control) is 90%.
In the case of `O=c1[nH]c(=S)[nH]c2[nH]c(=S)[nH]c12` it was 100%; in that of `O=C(Nc1ccn(Cc2ccccc2)n1)c1cccc(F)c1`, 100%; in that of `COc1cc(Br)c(-c2sc(Nc3ccccc3)n[n+]2-c2ccccc2)cc1OC`, 102%.
In the case of `COc1ccc(S(=O)(=O)Nc2ccc3oc(C)c(C(C)=O)c3c2)cc1` it was 100%; in that of `Cc1ccc(C)c(CN2CCC(CNC(=O)Nc3ccc(C)c(F)c3)CC2)c1`, 107%; in that of `CCCN(CCC)c1nc2c(C)cccn2c(=O)c1/C=C1/SC(=S)N(Cc2ccco2)C1=O`, 86%.
In the case of `CC1(C)Cc2cccc(OCC(=O)N3CCN(c4ccc([N+](=O)[O-])cc4)CC3)c2O1` it was 103%.
For `Cc1cccc(-c2ncc(CN3CCC(CO)(CCCc4ccccc4)CC3)cn2)c1`, the binding response (% of control) is 107%.
Next, `O=C(COC(=O)CNC(=O)c1ccco1)Nc1ccc(F)cc1`: 103%.
Take `O=C(c1cnn(-c2ccc(Cl)cc2)c1)c1ccccc1O`: the binding response (% of control) was 110%.
In the case of `CCN(CC)C(=O)CC(c1ccc2c(c1)OCO2)c1c(OC)cc(OC)c2c(-c3ccccc3)cc(=O)oc12` (configuration not stated) it was 103%; in that of `CCOC(=O)c1sc2nc(C)nc(SCC(N)=O)c2c1C`, 109%; in that of `C=CCn1c(P(C)(=O)O)nc2ccccc21`, 97%.
In the case of `COc1cc(NC(=S)NCc2ccco2)c(OC)cc1Cl` it was 104%; in that of `Cc1ccc(N2C(=O)CC(N3CCSCC3)C2=O)c(C)c1` (configuration not stated), 102%; in that of `CCOc1ccc(S(=O)(=O)N(CC(=O)O)c2ccccc2)cc1`, 106%.
In the case of `COc1cc(-c2nc(-c3ccncc3)no2)cc(OC)c1OC` it was 104%; in that of `O=C1C=CC(=O)N1c1ccc(N2CCCCC2)cc1`, 100%.
As to `N/C(=N\OS(=O)(=O)c1cccc([N+](=O)[O-])c1)c1ccncc1`, the binding response (% of control) is 104%.
In the case of `Cc1ccc(Nc2nc(CSc3nnc(-c4ccncc4)n3-c3ccccc3C)cs2)cc1` it was 103%; in that of `Fc1ccc(-c2ccc(CNCc3ccccn3)o2)cc1Cl`, 103%.
In the case of `Cc1cnc(NC(=O)Cn2cnc3c2c(=O)n(C)c(=O)n3C)s1` it was 97%; in that of `CN(CC(=O)Nc1cccc(F)c1)CC(=O)Nc1cccc([N+](=O)[O-])c1`, 103%; in that of `Cn1c(SCc2nc3ccccc3s2)nnc1-c1ccc2c(c1)OCO2`, 98%.
Next, `Cc1ccccc1-c1ccc(Nc2ccc(C(=O)N3CCOCC3)cc2)nn1`: 102%.
With `COc1cc(-c2nnc(Cn3cc(C(F)(F)F)ccc3=O)o2)cc(OC)c1OC`, the binding response (% of control) is 102%.
Next, `Cc1no[n+]([O-])c1COc1ccccc1/C=C1\NC(=S)NC1=O`: 101%; `O=C(/C=C/Nc1ccccc1)c1cnc(-c2ccccc2)s1`: 106%; `O=C(Nc1cccnc1)c1cc(Cl)ccc1Cl`: 106%.
In the case of `O=C(O)CC(Cc1ccccc1)C(=O)Nc1ccc([N+](=O)[O-])cc1` (configuration not stated) it was 100%.
Next, `Cc1ccc(NC(=O)COc2ccc(-n3ccnc3)cc2)cc1Cl`: 108%; `O=C(CC1SCCNC1=O)Nc1ccc(Cl)c(Cl)c1` (configuration not stated): 106%; `O=c1c(/C=N/O)coc2ccc(Cl)cc12`: 101%.
In the case of `Cc1cc(Cl)ccc1OCc1nc(-c2ccncc2)no1`, the binding response (% of control) was 79%.
In the case of `O=C1Nc2ccc(Br)cc2/C1=N/N=C/C1=C(N2CCOCC2)C(=C\c2ccccc2)/CC1` it was 54% (active).
In the case of `COc1ccccc1NC(=S)N1CCN(c2ccc(F)cc2)CC1` it was 102%.
Take `CC1CCN(C2=NC(=O)/C(=C/c3cn[nH]c3-c3ccccc3)S2)CC1`: the binding response (% of control) is 91%.
In the case of `O=c1c2ccccc2c(-c2ccccc2)nn1Cc1ccccc1` it was 97%; in that of `CCN(CC)CCOCCOc1ccc(Cl)c2ccccc12`, 107%.
Turning to `CC(C)CC(=O)NC(=S)Nc1cc(C(=O)O)ccc1Cl`, the binding response (% of control) is 104%.
With `CCn1cc(CN2CCC(C(=O)Nc3cccc(-c4cccc(Cl)c4)c3)CC2)cn1`, the binding response (% of control) is 116%.
Next, `c1ccc(CN2CCC(N=C3NN=C(c4ccc5c(c4)OCCO5)CS3)CC2)cc1`: 117%; `Cc1nn(-c2ccccc2)c(C)c1NC(=O)CCl`: 97%.
Consider `O=C(c1ccco1)N1CCN(c2cccc(Cl)c2)CC1`, for which the binding response (% of control) is 100%.
Next, `COc1cccc(/C(C)=N/Nc2ncc(Cl)cc2Cl)c1`: 108%; `Cc1c(-c2ccccc2)cn2c1-c1ccc(C)n1CC2`: 93%; `CN(C)c1ccc(/C=C2\NC(=S)N(Cc3ccccc3)C2=O)cc1`: 99%.
In the case of `C[N+](C)(C)CCNC(=O)c1c(O)c2c([nH]c1=O)CCCC2` it was 99%; in that of `CCOC(=O)c1c(Cc2ccc(Cl)cc2)c[nH]c1C`, 107%.
Consider `COc1ccc(C(=O)C[n+]2ccc(C)cc2)cc1`, for which the binding response (% of control) is 103%.
In the case of `CCOC(=O)c1c(-c2ccccc2)csc1NC(=S)NC(=O)c1ccccc1` it was 102%; in that of `FC(F)(F)c1cccc(N/N=C/c2ccccc2)c1`, 105%; in that of `COc1ccccc1N1CCN(CCCCOc2ccc(F)cc2)CC1`, 103%.
`COc1ccc(S(=O)(=O)N2CN(CCc3ccc(OC)c(OC)c3)c3nc4ccccc4nc32)cc1`: the binding response (% of control) is 97%.
